According to PubChem BioAssay (NCATS):
Results filed as inconclusive are left out. A call without a number means that no potency is given here. Activity calls are given as the source filed them. Calls follow the shape of the dose curve; as a rule, active = well fitted inhibition curve with a large enough effect; inconclusive = small, poorly fitted or top-dose-only effect; inactive = flat fitted curve, though single readings scatter.

System: MCC-26
Test: qHTS assay to identify novel small-molecules to repurpose for Merkel cell carcinoma treatment (AID 1296009); also: nearly all actives have a fitted effect of over 60% in size
Conditions: MCC and control cell lines, CellTiter-Glo viability, 72 h; series mostly up to 46 µM
Description: MCC is a rare and aggressive neuroendocrine skin cancer with limited treatment options. Approximately 80% of MCCs have the Merkel cell polyomavirus (MCPyV) DNA integrated into the host genome (virus-positive: VP-MCC) and viral oncogenes drive oncogenesis. The remaining MCCs are virus-negative (VN-MCC) and are caused by UV mutagenesis. To identify novel treatments for VP-MCC and/or VN-MCC we screened three VP-MCC cell lines (WAGA, MKL-1, MKL-2), three VN-MCC cell lines (MCC-13, MCC-26, UISO), and four immortalized, non-transformed control cell lines (HaCaT, HEK293T, CRL7250, NIH-3T3) against ~2,400 compounds in the NCGC Pharmaceutical Collection (NPC) and ~1,900 compounds in the Mechanism Interrogation PlatE (MiPE). Using cell viability as a readout (CellTiter-Glo assay) we found both overlapping and distinct drugs that can be repurposed for the treatment of VP-MCC and VN-MCC.
A high-throughput screen was conducted in 1536-well white flat bottom plates (Corning) on a Kalypsys robotic system. Cell lines WAGA, MKL-1, MKL-2, MCC-13, MCC-26, UISO, HaCaT, HEK293T, CRL7250, and NIH-3T3 were screened against 2 small molecule annotated drug libraries NPC and MIPE in dose response (8 and 11 pt. respectively) measuring cell viability after 72 hours of incubation. […] A 1,536 pintool (Kalypsys) was used to transfer 23 nL of compound in DMSO to the 1,536-well assay plates. After 72 hr incubation at 37 degree celsius, 2.5 uL of CellTiter-Glo (Promega) was dispensed into each well using a BiorapTR. Plates were incubated at room temperature for 10 min, transferred to a ViewLux (PerkinElmer) and the luminescence was recorded using an exposure time of 2 seconds. Relative luminescence units (RLUs) were normalized to in-plate controls (no cells as a positive (cytotoxicity) control, DMSO as negative control) and the normalized data was processed using NCATS in-house software.
Potency is read from the fitted curve at half-maximal effect.

| Structure (SMILES) | Potency |
| --- | --- |
| CC(C)NCC(O)COc1cccc2[nH]ccc12 (stereo not given) | inactive |
| O=C(O)Cc1cccc2ccccc12 | inactive |
| O=C(O)c1ccc(-c2cc3cccnc3c(-c3ccc4nonc4c3)n2)cc1 | inactive |
| CCc1ccc(C=C2SC(=S)NC2=O)cc1 | inactive |
| Nc1ncnc2c1nc(Cl)n2[C@@H]1O[C@H](CO)[C@@H](O)[C@@H]1O | inactive |
| O=C1NC(=O)C(=Cc2ccc(-c3ccc(F)cc3)o2)S1 | inactive |
| CCOC(CN1C(=O)[C@](CC(=O)Nc2ccc(C)cc2)(NC(=O)Nc2ccc(C)cc2)c2ccccc21)OCC | inactive |
| CC(C)(C)Cn1c(N)nc2ccc(-c3[nH]c(C(C)(C)C)nc3-c3ccc(F)cc3)nc21 | inactive |
| COc1ccc(-c2nc(N3CCOCC3)c3sc(CN(C)c4ncc(C(=O)NO)cn4)cc3n2)cn1 | 0.0526 µM (active) |
| C[N+]1(C)[C@@H]2CC(OC(=O)[C@H](CO)c3ccccc3)C[C@H]1[C@H]1O[C@@H]12 (stereo not given in full) | inactive |
| Nc1ncnc2c1ncn2[C@@H]1O[C@@H](CO)[C@H](O)[C@H]1O | inactive |
| CCN(CC)CCOC(=O)c1ccc(N)cc1 | inactive |
| CN(C)CCC(c1ccccc1)c1ccccn1 (stereo not given) | inactive |
| CCN(CC)CCOc1ccc(C(=C(Cl)c2ccccc2)c2ccccc2)cc1 | inactive |
| CCCNC(=O)NS(=O)(=O)c1ccc(Cl)cc1 | inactive |
| C=C1C(=O)OC2C=C(C)CCC=C(C)CCC12 (stereo not given) | inactive |
| COc1cc(N2CCC(N3CCN(C)CC3)CC2)ccc1Nc1ncc(Cl)c(Nc2ccccc2S(=O)(=O)C(C)C)n1 | 5.9 µM (active) |
| CC[C@H]1OC(=O)[C@H](C)[C@@H](O[C@H]2C[C@@](C)(OC)[C@@H](O)[C@H](C)O2)[C@H](C)[C@@H](O[C@@H]2O[C@H](C)C[C@H](N(C)C)[C@@H]2O)[C@](C)(O)C[C@@H](C)CN(C)[C@H](C)[C@@H](O)[C@]1(C)O | inactive |
| CO[C@H]1C[C@@H]2CC[C@@H](C)[C@@](O)(O2)C(=O)C(=O)N2CCCC[C@@H]2C(=O)O[C@H]([C@H](C)C[C@@H]2CC[C@H](OP(C)(C)=O)[C@H](OC)C2)CC(=O)[C@H](C)C=C(C)[C@@H](O)[C@@H](OC)C(=O)[C@H](C)C[C@H](C)C=CC=CC=C1C | inactive |
| CC(C)(C)c1ccc(C(O)CCCN2CCC(C(O)(c3ccccc3)c3ccccc3)CC2)cc1 (stereo not given) | inactive |

| Structure (SMILES) | Potency |
| --- | --- |
| CC1(C)Cc2c(sc(NC(=S)NC(=O)c3ccccc3)c2C(=O)O)CO1 | inactive |
| O=C(NOCC(O)CO)c1cc(Br)c(F)c(F)c1Nc1ccc(I)cc1F (stereo not given) | inactive |
| CCCCCCCCCCCC1=C(O)C(=O)C=C(O)C1=O | inactive |
| COc1cc(N2CCC(N3CCN(C)CC3)CC2)ccc1Nc1ncnc(Nc2ccccc2S(=O)(=O)C(C)C)n1 | 11.8 µM (active) |
| CC(C)C(=O)Oc1ccc(CO)cc1[C@H](CCN(C(C)C)C(C)C)c1ccccc1 | inactive |
| Cc1c[nH]c(C=C2C(=O)Nc3ccccc32)c1CCC(=O)O | inactive |
| O=c1c(-c2ccc(O)cc2)coc2cc(O[C@@H]3O[C@H](CO)[C@H](O)[C@H](O)[C@H]3O)ccc12 | inactive |
| C[C@H](NC(=O)C(=O)Nc1ccccc1C(C)(C)C)C(=O)N[C@@H](CC(=O)O)C(=O)COc1c(F)c(F)cc(F)c1F | inactive |
| CN1C[C@H]2c3ccccc3Oc3ccc(Cl)cc3[C@@H]2C1 | inactive |
| O=C1NC(=O)C(=Cc2ccc3nccnc3c2)S1 | inactive |
| CC(C)OC(=O)CCCC=CC[C@@H]1[C@H](C=C[C@@H](O)COc2cccc(C(F)(F)F)c2)[C@H](O)C[C@@H]1O | inactive |
| CC(=O)OC1C(C)OC(Oc2c(-c3ccc(O)cc3)oc3cc(O)cc(O)c3c2=O)C(O)C1OC(C)=O (stereo not given) | inactive |
| Cc1ccc(Nc2cc(-c3cccc(N4C(=O)c5ccccc5C4=O)c3)ncn2)cc1NS(C)(=O)=O | inactive |
| O=c1c(-c2ccc(O)cc2)coc2cc(OC3O[C@H](CO)[C@H](O)[C@H](O)[C@H]3O)cc(O)c12 (stereo not given in full) | inactive |
| CC1CCC(C(=O)N(c2cc(C#CC(C)(C)C)sc2C(=O)O)C2CCC(O)CC2)CC1 (stereo not given) | inactive |
| COCCOC(=O)C1=C(C)NC2=C(C(=O)CC(c3ccccc3OC)C2)C1c1cccc(O)c1 (stereo not given) | inactive |
| COC(=O)N[C@H](C(=O)N1CCC[C@@H]1c1ncc(-c2ccc(-c3ccc(-c4cnc([C@@H]5CCCN5C(=O)[C@@H](NC(=O)OC)C(C)C)[nH]4)cc3)cc2)[nH]1)C(C)C | inactive |
| CN1[C@@H]2CCC[C@@H]1CC(NC(=O)c1nn(C)c3ccccc13)C2 (stereo not given in full) | inactive |
| Cc1ccc(C(=O)Nc2cccc(C(F)(F)F)c2)cc1Nc1nc(-c2cccnc2)nc2c1cnn2C | inactive |
| Nc1ncnc2ccccc12 | inactive |
